Experimental data from PubChem BioAssay.
Calls of active or inactive are those of the source. The rule behind the calls is not given here.

Assay: inhibition of 3D7 malaria parasite growth – strain 3D7 (AID 2306);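 note: 0% = DMSO wells and 100% = chloroquine plus artemisinin control wells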
Details: P. falciparum 3D7 erythrocytic growth, LDH absorbance, 72 h; at 2 µM; hits give high values

Growth inhibition, active:
CCN1CCC(N(Cc2ccc(-c3ccc(Cl)cc3)cc2)C(=O)Cn2c(CCc3cccc(F)c3F)cc(=O)c3ccccc32)CC1 99%
O=C(c1ccc(Cl)cc1)C1CCCN(C2CCN(CCc3ccccc3)CC2)C1 (centres undefined) 96%
N#Cc1ccc2c(c1)CCN(CCC1CCC(NC(=O)c3cc4cccc([N+](=O)[O-])c4[nH]3)CC1)C2 (centres undefined) 100%
CCCCNC(=O)C(C)NC(=O)c1ccc(O)c(-c2ccc(Cl)c(Cl)c2)c1 (centres undefined) 98%
CCN(CC)CCOc1ccc(C(O)(C#CC(O)(c2ccc(Br)cc2)c2ccc(OCCN(CC)CC)cc2)c2ccc(Br)cc2)cc1 (centres undefined) 99%
CC(=O)c1ccc(Nc2c(C(N)=O)cnc3cc(-c4c(C)noc4C)ccc23)cc1 99%
O=C(/C=C/c1c[nH]c2ccccc12)NCCCCCN1CCC(c2c[nH]c3ccccc23)CC1 96%
CN1CCCC1CCNCc1ccc(-c2ccc(CNCCc3ccccc3)cn2)cc1 (centres undefined) 101%
NC1=NC(c2ccccc2)(c2ccccc2)C(=O)N1Cc1ccc(-c2cccnc2)cc1 99%
CCCCCCNC(=O)C1Cc2c([nH]c3ccc(C)cc23)C2(CCN(Cc3ccccc3)CC2)N1 (centres undefined) 84%
Cc1ccc2nc(C)cc(NN=CC=Cc3ccccc3)c2c1 92%
CCOc1c(CNCCCNc2cc(=O)c3ccccc3[nH]2)cc(I)cc1OC 91%
CC(=O)CSC(C=Cc1ccc(N(C)C)cc1)=Nc1ccccc1 81%
N#Cc1ccc(N(CCOc2ccc3c(c2)CCC(=O)N3)Cc2ccccc2C(F)(F)F)cc1C(F)(F)F 98%
